FBPA Giardia inh = qHTS Assay for Inhibitors of Fructose-1,6-bisphosphate Aldolase from Giardia Lamblia; AID 2451, 2010; Potency, µM (top dose mostly 59.6 µM), without a hit: top-dose activity, negative = inhibition, usual class: inhibitors; purified Giardia FBPA; actives 0.71% (n = 290,000); A8B2U2; further: potency means the concentration at half of the fitted maximal effect; on the % scale 0 is the no-effect control and ±100 the full control effect; nearly all actives have a fitted effect of over 55% in size
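40 nM FBPA preincubated 10 min at RT with compound (up to 57.5 uM final), then substrate plus GAPDH/TPI/NAD/arsenate coupling and diaphorase/resazurin added. Fluorescence read after 20 min at RT, 525/598 nm.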
CHX counter = Cycloheximide Counterscreen for Small Molecule Inhibitors of Shiga Toxin | AID 2314, 2010 | actives 12% (n = 300,000) | max response, % | cell reporter, cycloheximide protein synthesis inhibition counterscreen; in the data active means max response mostly above about 13%, no sharp cut-off; inactive means mostly below about 14%; further: read at 38.3 µM for the half of the compounds with a filed dose; 0% is about no effect
Shiga toxin inh = A qHTS for Small Molecule Inhibitors of Shiga Toxin. Vero cells, Shiga toxin protein synthesis inhibition reporter. inhibition, % at 38.7 µM. actives 9.2% (n = 290,000); in the data active means inhibition mostly above about 28%, no sharp cut-off; inactive means mostly below about 43%; further: 0% is about no effect
RE007 growth inh = qHTS Assay for Inhibitors of the HIV-1 protein Vpr. S. pombe RE007 Vpr strain, BacTiter-Glo ATP luminescence, 24 h. Potency, µM (titrated, usually from 92.2 µM), for inactives: at the top dose activity change, negative = less growth, usual class: inhibitors. actives 0.21% (n = 360,000); active means well fitted falling curve with a large enough effect; inconclusive means small, poorly fitted or top-dose-only effect; inactive means no such curve, though single readings can be large or run the other way; further: potency means the concentration at half of the fitted maximal effect; on the % scale 0 is the no-effect control and ±100 the full control effect; nearly all actives have a fitted effect of over 50% in size
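Fission yeast strain RE007, carrying one chromosomally integrated HIV-1 vpr copy, was seeded at OD 0.01 in PMG+AL medium with 23 nL pinned compound. After 24 h at 30 °C and 99% humidity, viability was read by BacTiter-Glo luminescence.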
TbPYK inhibitor = qHTS of Trypanosoma Brucei Inhibitors. pyruvate kinase (Trypanosoma brucei), Q57TT1. TbPYK enzyme, Kinase-Glo Plus ATP luminescence, 45 min. Potency, µM (top dose mostly 76.8 µM), inactives show at the highest dose activity, negative = inhibition, most hits filed as inhibitors. actives 0.12% (n = 410,000). AID 624173, 2012; further: potency means the concentration at half of the fitted maximal effect; on the % scale 0 is the no-effect control and ±100 the full control effect; nearly all actives have a fitted effect of over 50% in size
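Activity of T. brucei pyruvate kinase was followed by Kinase-Glo Plus luminescence after the enzyme reacted 45 min at room temperature with 130 uM ADP (final) and substrate. Test compounds were added before ADP at multiple concentrations.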
LmPK inhibitor = qHTS Assay for Inhibitors of Leishmania Mexicana Pyruvate Kinase (LmPK). purified LmPK, Kinase-Glo ATP luminescence, 1 h. actives 0.37% (n = 290,000). Potency, µM (series often up to 57.5 µM), without a hit: top-dose activity change, negative = inhibition, usual class: inhibitors. AID 1721, 2009; further: potency means the concentration at half of the fitted maximal effect; on the % scale 0 is the no-effect control and ±100 the full control effect
Target sequence (Q27686 whole entry, looked up): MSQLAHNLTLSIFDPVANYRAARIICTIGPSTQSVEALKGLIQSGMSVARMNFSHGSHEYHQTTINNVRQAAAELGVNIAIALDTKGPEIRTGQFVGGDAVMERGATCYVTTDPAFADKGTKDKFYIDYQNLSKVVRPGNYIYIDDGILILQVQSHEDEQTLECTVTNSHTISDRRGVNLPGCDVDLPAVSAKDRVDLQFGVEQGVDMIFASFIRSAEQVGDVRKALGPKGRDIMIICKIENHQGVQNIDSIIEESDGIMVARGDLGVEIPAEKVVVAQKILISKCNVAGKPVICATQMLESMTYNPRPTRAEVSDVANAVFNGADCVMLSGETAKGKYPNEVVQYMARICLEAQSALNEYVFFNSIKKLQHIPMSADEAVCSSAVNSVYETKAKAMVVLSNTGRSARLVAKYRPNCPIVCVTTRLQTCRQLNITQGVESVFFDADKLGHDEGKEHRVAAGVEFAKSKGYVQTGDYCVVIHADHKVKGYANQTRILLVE
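Screened at intermediate enzyme activity to detect both inhibitors and activators: LmPK at 0.1 nM, with a 0.5 nM enzyme column as activation reference. PEP 0.5 mM, ADP 0.1 mM; ATP detected by luminescence after 1 h.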
The depositor's hits bear a star; ? = inconclusive; . = not tested or not shown; + = active, no number; [ ] = remark or other dose. The sample as a whole holds a higher share of hits than the screen did. Unless noted, the call rests on the fitted dose curve; in most records, active means well fitted curve in the direction sought with a large enough effect; inconclusive means small, poorly fitted or top-dose-only effect, or another doubt; inactive means no such curve, though single readings can be large; an effect the other way counts as inactive or inconclusive.

SMILES	FBPA Giardia inh	CHX counter	Shiga toxin inh	RE007 growth inh	TbPYK inhibitor	LmPK inhibitor
O=C(NCc1ccccn1)c1ccc(Br)s1	1%	17*	32*	-2%	-3%	3%
Cc1ccc(C2OC(=O)C=C2c2ccccc2)cc1 (configuration not stated)	.	.	.	-8%	9%	.
Nc1nonc1-n1nnc(C(=O)N/N=C/c2c(Cl)cccc2Cl)c1CSC1=NCCS1	4%	-4	3	-3%	2%	4%
Cc1ccc(C2(C)NC(=O)N(CC(=O)Nc3cc(S(=O)(=O)N4CCOCC4)ccc3OC(C)C)C2=O)cc1 (configuration not stated)	.	.	.	-5%	0%	.
Cc1occc1C(=O)NNC(=S)NCc1ccc(Cl)cc1	1%	28*	28	13%	-6%	-1%
CCN(CC)CCOC(=O)c1ccc(NC(=O)CSc2nnc(-c3cccs3)n2CC)cc1	.	.	.	1%	-14%	.
CCCC(=O)Nc1cc(C)c(NC(=O)c2ccccn2)cn1	-13%	28*	86*	-2%	4%	-5%
CCOC(=O)c1ccc(N2Cc3ccccc3C2=NC(=O)c2cccc([N+](=O)[O-])c2)cc1	.	.	.	1%	-1%	.
CN1COc2ccc3ccccc3c2C1	-10%	18*	4	-6%	0%	-2%
CC(C)NC(=S)N/N=C1\CCCCc2ccccc21	7%	-8	-11	-10%	-4%	3%
Cc1ccc(-n2ncc3c2CCCC3NC(=O)c2csnn2)cc1C (configuration not stated)	-1%	19*	60*	14%	7%	3%
CCc1ccc(C(=O)COC(=O)c2cccnc2Cl)cc1	3%	39*	95*	-6%	-11%	-25%
Nc1nnnn1CC(=O)N/N=C/c1cccs1	0%	17*	25	6%	-1%	-5%
O=C(Nc1cccc(Br)c1)c1cc2ccccc2o1	-28%	92*	106*	?	-2%	?
O=C(NC(=S)Nc1ccc(Br)cn1)c1cncc(Br)c1	-5%	12	25	-4%	0%	1%
Cc1occc1C(=O)NCCc1cccc(Cl)c1	-8%	69*	130*	-23%	-3%	8%
Cc1ccc(C(=O)COc2ccccc2-c2ccccc2)cc1C	12%	-2	23	-16%	2%	2%
Cc1c(NC(=O)c2ccccc2NS(=O)(=O)c2ccc(Br)cc2)c(=O)n(-c2ccccc2)n1C	7%[12.9 µM]	5	-7	-3%	0%	9%
COc1ccccc1NC(=O)c1ccc2ccccc2c1	.	54*	68*	.	.	.
COc1ccc(N2C(=O)C(CC(=O)Nc3ccc(Cl)cc3)N(Cc3ccc4c(c3)OCO4)C2=O)cc1 (configuration not stated)	.	.	.	.	5%	.
N=c1ccn(CC(=O)c2ccc(-c3ccccc3)cc2)cc1	5%	-1	-5	?	4%	-6%
Cc1nn(C)c(C(=O)N/N=C/c2cc3c(cc2Br)OCO3)c1Br	9%	-2	-4	-1%	4%	0%
Cc1cc(-c2n[nH]c(=S)n2/N=C/C(Cl)=C/c2ccccc2)n[nH]1	17%	39*	38*	.	?	-5%
O=C(Nc1ccc(OCc2ccccc2)cc1)Nc1nnc([C@H]2C[C@H](O)[C@@H](CO)O2)s1	.	.	.	1%	-5%	.
CCOc1ccc(N2CC(c3nc4ccccc4n3Cc3cccc(Cl)c3)CC2=O)cc1 (configuration not stated)	.	.	.	.	0%	.
SMILES	FBPA Giardia inh	CHX counter	Shiga toxin inh	RE007 growth inh	TbPYK inhibitor	LmPK inhibitor
COc1cc(OC)cc(C2=Nn3c(nnc3-c3ccccc3OC)SC2)c1	-21%	-6	-2	.	.	.
CC(=O)c1c(C)[nH]c(C(=O)OCCOc2ccccc2)c1C	-1%	23	47*	-2%	-1%	-3%
Cc1cccc(-c2noc(CN(C)C(=O)c3ccco3)n2)c1	0%	30*	154*	21%	-8%	-3%
c1ccc2nc(NN=C3CCCCC3)ccc2c1	.	.	.	-12%	-7%	.
CN(C)CCCN(C(=O)CCS(=O)(=O)c1ccccc1)c1nc2cc3c(cc2s1)OCO3	.	9.9*	17	5%	3%	0%
CSc1ccccc1C(=O)Nc1ncc(C)s1	0%	5	17	-25%	4%	2%
Cc1cc(C)cc(-n2cnc3cc(C(=O)NCCc4ccccc4)ccc32)c1	.	.	.	.	-3%	.
O=C(/C=C/c1cccc(O)c1)c1ccc(N2CCOCC2)cc1	-8%	38*	102*	-17%	-3%	-5%
CCN(CC)C(=O)c1ccc(Oc2ccc([N+](=O)[O-])cc2Cl)cc1	3%	7	-12	33%	3%	0%
CC(C)c1ccc(NC(=S)NN2CCN(C)CC2)cc1	0%	1	18	6%	-2%	-2%
CN(C)S(=O)(=O)c1ccc2nc(NC(=O)c3cccnc3)sc2c1	0%	29*	107*	0%	-16%	-6%
O=Nc1c(O)n(Cc2ccc(Cl)cc2Cl)c2ccccc12	14%	-2	-20	22µM*	-2%	-1%
CCc1ccc(S(=O)(=O)c2cn(C)c3ccc(C)cc3c2=O)cc1	.	.	.	.	0%	.
CC(/C=N/N1CCN(c2ccccc2)CC1)=C\c1ccccc1	-1%	-1	-11	4%	5%	-17%
Cc1cccc(C)c1OCC(=O)NCC1(N2CCOCC2)CCCCC1	.	.	.	.	2%	.
Cc1cccnc1NC(=O)Nc1cccc(Cl)c1	-5%	13	60*	8%	0%	2%
CCCc1cc(C(=O)Nc2cccc([N+](=O)[O-])c2)cs1	-19%	65*	104*	-2%	0%	-4%
Cc1cccc(NC(=O)CSc2cn(CC(=O)N3CCCC3)c3ccccc23)c1C	.	.	.	.	-10%	.
CC(=O)c1ccc(NC(=O)c2ccc(COc3ccccc3[N+](=O)[O-])o2)cc1	-1%	-1	0	-17%	2%	-2%
C=Cc1cc(F)c(S(=O)(=O)N2CCN(S(=O)(=O)c3ccc4c(c3)OCCO4)CC2)cc1F	.	-10	-13	.	.	.
O=C(COc1ccc(C(=S)N2CCOCC2)cc1Cl)Nc1ccccc1Cl	?	19*	52*	-20%	-18%	10%
COc1ccc(CNC(=O)CSc2nnc(C)c3c(C)n(-c4ccccc4)nc23)c(OC)c1	.	.	.	.	-2%	.
CCCC(=O)N1CCN(c2ccc(NC(=O)c3ccc(Br)o3)cc2)CC1	-8%	5	18	-4%	-2%	-8%
CN1C(=O)/C(=C/c2ccccc2Cl)Sc2ccc(C(=O)N3CCCC3)cc21	0%	22*	3	3%	1%	5%
C[C@H]1CN([C@@H](C)CO)C(=O)CCCn2cc(nn2)CO[C@@H]1CN(C)C(=O)Nc1ccc2c(c1)OCCO2	.	.	.	-6%	-1%	.
CCc1ccc(NC(=O)c2cc(C(C)C)on2)cc1	1%	36*	65*	-23%	2%	-8%

Screens (PubChem)
